# In PubChem BioAssay (NCATS):
# Where “and” joins values, the source holds several entries; their conditions need not be identical. Equal entries are not always repeated. Results filed as inconclusive are left out. Calls of active or inactive are those of the source. Unless noted, the call rests on the fitted dose curve; in most records, active means well fitted curve in the direction sought with a large enough effect; inconclusive means small, poorly fitted or top-dose-only effect, or another doubt; inactive means no such curve, though single readings can be large; an effect the other way counts as inactive or inconclusive.
# Experiments:
# [1] = qHTS assay to identify small molecules that stimulate interleukin-8 (IL-8) secretion (AID 651758; active means well fitted activation curve with a large enough effect in the signal ratio; the % refers to the signal ratio; further: potency means the concentration at half of the fitted maximal effect; on activation: 0% is about no effect)
# How it was run: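 Quantitative HTS in THP-1 monocytic cells at 2000 cells per well, with 16 hrs compound incubation at 37 C. IL-8 in the medium was then quantified by HTRF immunoassay, read after 1-3 hrs at room temperature.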
# [2] = qHTS assay for small molecule activators of the p53 signaling pathway (AID 651743; active means well fitted activation curve with a large enough effect in the signal ratio, not every such curve was filed as active; the % refers to the signal ratio; further: potency means the concentration at half of the fitted maximal effect; on activation: % of control where 0% means no effect); settings: HCT-116 p53RE-bla, beta-lactamase FRET ratio, 16 h; activation: stronger effect = higher value
# How it was run: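 Agonist-mode quantitative HTS in HCT-116 cells carrying a p53-response-element beta-lactamase reporter; 16 h compound treatment at 37 C, then FRET substrate loading for 2 h at room temperature and fluorescence read.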
# [3] = qHTS assay for small molecule activators of the nuclear factor-kappa B (NF-kB) signaling pathway (AID 651749; active means well fitted activation curve with a large enough effect in the signal ratio; the % refers to the signal ratio; further: % of control where 0% means no effect); settings: NF-kB-bla ME-180 cells, beta-lactamase FRET ratio, 16 h; stronger effect = higher value
# How it was run: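 Human ME-180 cervical cells with an NF-kB-bla construct; compounds added via 23 nL pin transfer, DMSO as vehicle; incubation 16 hr. Reporter activity measured by FRET disruption.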
# [4] = molecular target: Peroxisome proliferator-activated receptor alpha (Homo sapiens) (UniProt Q07869); assay: qHTS assay for small molecule agonists of the peroxisome proliferator-activated receptor alpha (PPARalpha) signaling pathway (AID 651778); settings: PathHunter PPARalpha complementation, chemiluminescence, 6 h; max response: stronger effect = higher value; further: potency means the concentration at half of the fitted maximal effect; on max response: % of control where 0% means no effect
# Chain of Peroxisome proliferator-activated receptor alpha (Homo sapiens) (Q07869 whole entry, looked up): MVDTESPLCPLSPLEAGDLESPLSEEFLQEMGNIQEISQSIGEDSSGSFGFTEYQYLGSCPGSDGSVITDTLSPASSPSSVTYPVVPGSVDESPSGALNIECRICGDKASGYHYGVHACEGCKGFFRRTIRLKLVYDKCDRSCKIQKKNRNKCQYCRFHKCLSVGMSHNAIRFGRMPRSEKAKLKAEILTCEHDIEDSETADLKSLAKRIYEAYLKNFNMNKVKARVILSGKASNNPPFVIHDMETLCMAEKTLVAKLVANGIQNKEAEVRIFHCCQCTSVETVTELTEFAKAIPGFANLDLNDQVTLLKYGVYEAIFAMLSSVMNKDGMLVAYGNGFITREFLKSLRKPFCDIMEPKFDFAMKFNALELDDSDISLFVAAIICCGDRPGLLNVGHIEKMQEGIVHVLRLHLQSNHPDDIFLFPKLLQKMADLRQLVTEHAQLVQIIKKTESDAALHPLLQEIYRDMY
# How it was run: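 Cells plated at 2,000/well and held overnight at 37 C, 5% CO2, then compound added by pin tool for 6 hr; after PathHunter detection reagent and 60 min at room temperature, chemiluminescence from enzyme complementation was read.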
# [5] = Cytotoxicity counterscreen for NFkB agonists and antagonists (AID 624476);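 further: cells exposed to compound for 48 hours; on the % scale 0 is the no-effect control and ±100 the full control effect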
# [6] = qHTS Assay for Identification of Small Molecule Agonists for NFkB Signaling Pathway. (AID 624478); further: 0% is about no effect
# How it was run: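 Compounds were added with 10 pM TNF alpha (EC50 level) to ME-180 NFkB-bla cells in low-serum Opti-MEM and incubated 5 hrs at 37 C. Beta-lactamase FRET read-out used 405 nm excitation and 460 and 530 nm emission.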
# [7] = Cell Proliferation Assay against the HBL1 Cell Line (AID 651646); settings: HBL1 DLBCL cells; at 46.1 µM (top of the series);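 further: cells exposed to compound for 48 h before reading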
# How it was run: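 After a 48 h incubation of 500 HBL1 cells/well in phenol red-free RPMI plus 5% FBS, relative luciferase units from CellTiter-Glo gave percent activity against DMSO and 9.2 uM bortezomib (final) controls.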
# [8] = Cell Proliferation Assay against the TMD8 Cell Line (Caspase readout at 16 hrs) (AID 651712); further: potency means the concentration at half of the fitted maximal effect
# How it was run: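 16 h, 37 °C, TMD8 (500 cells/well), RPMI/5% FBS no phenol red; Caspase-Glo 3/7, 15 min RT, luminescence; %act: DMSO 0, bortezomib 9.2 uM final 100.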
# [9] = Cell Proliferation Assay against the TMD8 Cell Line (Caspase readout at 8 hrs) (AID 651713);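 further: 0% = DMSO and 100% = 9.2 µM bortezomib caspase signal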
# How it was run: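 Apoptosis read-out: Caspase-Glo luminescence after 8 h compound exposure of TMD8 lymphoma cells at 37C, 5% CO2. Signals were normalized as percent activity between DMSO and bortezomib (9.2 uM final) controls.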
# [10] = molecular target: Tyrosine-protein kinase Yes (Homo sapiens) (UniProt P07947); assay: qHTS for small molecule inhibitors of Yes1 kinase: Primary Screen (AID 686947); further: nearly all actives have a fitted effect of over 60% in size; further: potency means the concentration at half of the fitted maximal effect
# Chain of Tyrosine-protein kinase Yes (Homo sapiens) (P07947 whole entry, looked up): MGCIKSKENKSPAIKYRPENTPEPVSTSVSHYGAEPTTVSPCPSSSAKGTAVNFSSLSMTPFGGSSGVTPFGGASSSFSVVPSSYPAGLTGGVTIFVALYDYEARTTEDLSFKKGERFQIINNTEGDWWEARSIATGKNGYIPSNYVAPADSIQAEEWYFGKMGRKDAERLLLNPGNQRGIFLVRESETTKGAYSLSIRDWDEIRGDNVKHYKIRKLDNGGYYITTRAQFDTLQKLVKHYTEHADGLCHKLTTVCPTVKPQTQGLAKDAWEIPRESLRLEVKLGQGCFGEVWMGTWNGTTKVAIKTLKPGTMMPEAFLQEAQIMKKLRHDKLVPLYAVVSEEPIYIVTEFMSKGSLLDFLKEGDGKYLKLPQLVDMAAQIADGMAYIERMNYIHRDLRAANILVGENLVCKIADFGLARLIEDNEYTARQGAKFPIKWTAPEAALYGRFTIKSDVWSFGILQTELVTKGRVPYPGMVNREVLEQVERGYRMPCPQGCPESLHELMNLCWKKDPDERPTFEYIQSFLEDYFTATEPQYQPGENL
# How it was run: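 ADP-Glo luminescence reports ADP formed by 4 nM Yes1 phosphorylating poly(E4Y) (0.3 mg/mL) with 0.1 mM ATP for 60 min at room temperature, following 20 min compound preincubation; normalised between DMSO wells with and without enzyme.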
# [11] = qHTS for small molecule inhibitors of Yes1 kinase: Counter Assay (AID 686950);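 further: no kinase present so only ADP-Glo detection of a fixed ADP amount is tested; luminescence from ADP-Glo reporting ADP in a fixed ATP and ADP mixture; 0% = DMSO wells with ATP plus ADP and -100% = ATP-only wells without ADP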
# How it was run: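 Measuring interference with ADP-Glo, the assay ran 60 min at room temperature on an ATP/ADP mix lacking enzyme. Values were normalized to ATP-plus-ADP (maximum) and ATP-only (minimum) DMSO controls.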
# [12] = qHTS assay for small molecule agonists of the antioxidant response element (ARE) signaling pathway (AID 651741; active means well fitted activation curve with a large enough effect in the signal ratio; the % refers to the signal ratio; further: potency means the concentration at half of the fitted maximal effect; on activation: % of control where 0% means no effect)
# How it was run: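 Reporter: beta-lactamase under ARE, stably in HepG2. Exposure: 16 h, 37 C, compounds delivered in DMSO by pin tool after 5 h cell preincubation. Readout: FRET substrate fluorescence after 2 h at RT.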
# [13] = qHTS assay for small molecule disruptors of the mitochondrial membrane potential - 1 hr assay (AID 651754; calls by dose curve; further: nearly all actives have a fitted effect of over 35% in size; further: potency means the concentration at half of the fitted maximal effect)
# How it was run: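 Mitochondrial potential in living HepG2 cells after 1 hr compound treatment at 37C was read with Mito-MPS dye added for a further 30 min. Red aggregate and green monomer fluorescence were measured; loss of potential leaves dye as cytoplasmic monomers.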
# [14] = qHTS assay for small molecule disruptors of the mitochondrial membrane potential - 5 hr assay (AID 651755; calls by dose curve; further: nearly all actives have a fitted effect of over 40% in size; further: potency means the concentration at half of the fitted maximal effect)
# How it was run: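 Seed HepG2 overnight, add compound, incubate 5 hr at 37C and 5% CO2, stain 30 min with Mito-MPS, then measure monomer (490/535 nm) and aggregate (540/590 nm) fluorescence.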
# [15] = qHTS assay for environmental chemicals that activate the Aryl hydrocarbon Receptor (AhR) signaling pathway (AID 651777); settings: 1A2-DRE human hepatoma cells, luciferase, 24 h; activation: stronger effect = higher value; further: nearly all actives have a fitted effect of over 15% in size; further: potency means the concentration at half of the fitted maximal effect; on activation: % of control where 0% means no effect
# How it was run: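 Reporter gene assay: hepatoma cells with DRE/CYP1A2-luciferase, 24 hr compound incubation at 37 C, 5% CO2, luminescence after One-Glo (30 min, RT).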
# [16] = molecular target: Arylsulfatase A (Homo sapiens) (UniProt P15289); assay: qHTS screen for enhancers of Arylsulfatase A (ASA1): LOPAC Validation Assay (AID 720538); further: 0% is about no effect
# Chain of Arylsulfatase A (Homo sapiens) (P15289 whole entry, looked up): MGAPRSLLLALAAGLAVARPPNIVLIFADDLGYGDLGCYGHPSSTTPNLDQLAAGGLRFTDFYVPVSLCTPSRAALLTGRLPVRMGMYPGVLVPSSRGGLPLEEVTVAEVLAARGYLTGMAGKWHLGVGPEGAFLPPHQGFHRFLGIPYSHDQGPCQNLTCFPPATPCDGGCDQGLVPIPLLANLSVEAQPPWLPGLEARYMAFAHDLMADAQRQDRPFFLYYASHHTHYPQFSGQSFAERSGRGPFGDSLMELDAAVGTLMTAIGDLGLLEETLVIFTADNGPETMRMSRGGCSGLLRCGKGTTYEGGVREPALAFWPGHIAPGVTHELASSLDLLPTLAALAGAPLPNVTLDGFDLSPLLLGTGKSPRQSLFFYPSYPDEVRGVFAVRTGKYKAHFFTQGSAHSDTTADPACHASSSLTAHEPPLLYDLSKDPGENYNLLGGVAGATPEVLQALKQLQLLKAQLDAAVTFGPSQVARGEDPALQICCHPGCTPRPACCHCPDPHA
# How it was run: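 First, ASA-I179S fibroblasts from an MLD patient adhered for 6 hrs. Next, compounds were added for 48h. Then pNCS substrate (0.5mM final) with lysis buffer reacted 14h at room temperature before NaOH stop and fluorescence measurement.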
# [17] = qHTS Assay for Identification of Small Molecule Antagonists for NFkB Signaling Pathway. (AID 624479; calls by dose curve;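 further: pathway stimulated with TNF alpha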; further: potency means the concentration at half of the fitted maximal effect)
# [18] = molecular target: Nuclear receptor ROR-gamma (Homo sapiens) (UniProt P51449); assay: qHTS assay for small molecule antagonists of the retinoid-related orphan receptor gamma (ROR-gamma) signaling pathway (AID 651802); further: nearly all actives have a fitted effect of over 60% in size; further: potency means the concentration at half of the fitted maximal effect
# Chain of Nuclear receptor ROR-gamma (Homo sapiens) (P51449 whole entry, looked up): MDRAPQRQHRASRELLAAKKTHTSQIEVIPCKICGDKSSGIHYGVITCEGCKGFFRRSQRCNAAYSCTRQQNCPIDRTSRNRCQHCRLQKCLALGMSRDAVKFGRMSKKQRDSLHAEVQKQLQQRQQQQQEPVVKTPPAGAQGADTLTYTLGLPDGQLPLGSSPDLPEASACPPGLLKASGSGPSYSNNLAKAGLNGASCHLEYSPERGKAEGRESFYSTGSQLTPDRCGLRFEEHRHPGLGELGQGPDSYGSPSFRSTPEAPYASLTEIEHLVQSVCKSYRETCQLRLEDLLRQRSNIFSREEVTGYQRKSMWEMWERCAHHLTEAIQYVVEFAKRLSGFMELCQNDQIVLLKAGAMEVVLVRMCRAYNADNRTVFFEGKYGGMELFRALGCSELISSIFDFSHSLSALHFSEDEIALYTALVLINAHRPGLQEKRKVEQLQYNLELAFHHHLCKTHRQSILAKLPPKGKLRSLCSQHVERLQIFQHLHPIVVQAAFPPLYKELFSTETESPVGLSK
# How it was run: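 Luminescence (One-Glo, 30 min RT) measured 16 h after compound addition and doxycycline induction at 37C. Reporter: RORE-luciferase under TET-inducible ROR-gamma in CHO cells.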
compound,measurement,setting,value
NCC(O)c1ccc(O)cc1 (centres undefined),Potency,[1],inactive
CCCC(C)(COC(N)=O)COC(=O)NC(C)C (centres undefined),Potency,[1],inactive
C[C@H]1O[C@@H](O[C@H]2[C@@H](O)C[C@H](O[C@H]3[C@@H](O)C[C@H](O[C@H]4CC[C@@]5(C)[C@H](CC[C@@H]6[C@@H]5CC[C@]5(C)[C@@H](C7=CC(=O)OC7)CC[C@]65O)C4)O[C@@H]3C)O[C@@H]2C)C[C@H](O)[C@@H]1O,activation,[2],-10.8% (inactive)
same,activation,[3],-1.01% (inactive)
same,max response,[4],-0.744% (inactive)
C[C@@H]1[C@@H](CC(C[C@H]2O[C@@H]3O[C@]4(C)CC[C@@H]5[C@H](C)CC[C@@H]([C@H]2C)[C@@]35OO4)C[S+](=O)([O-])c2ccc(COC(=O)N(C)C)cc2)O[C@@H]2O[C@]3(C)CC[C@H]4[C@H](C)CC[C@@H]1[C@@]24OO3 (some centres undefined),Potency,[5],inactive
same,outcome,[6],inactive
same,"viability, percent of control",[7],39.8%
same,Potency,[8],0.209 µM (active)
same,Potency,[9],inactive
same,Potency,[10],inactive
same,outcome,[11],inactive
O=c1[nH]cc(F)c(=O)[nH]1,Potency,[2],3.98 µM (active)
CC(=O)Oc1ccccc1C(=O)Nc1ncc([N+](=O)[O-])s1,Potency,[12],18.8 µM (active)
same,Potency,[2],12.6 µM (active)
same,Potency,[13],7.5 µM (active)
same,Potency,[14],6.68 µM (active)
same,Potency,[15],0.708 µM (active)
O=c1oc2ccccc2c(O)c1C(CC(O)c1ccc(-c2ccc(Br)cc2)cc1)c1ccccc1 (centres undefined),Potency,[12],27.3 µM (active)
same,activation,[3],-6.71% (inactive)
same,activation,[15],-0.116% (inactive)
same,max response,[4],-1.05% (inactive)
CNCCC(Oc1ccc(C(F)(F)F)cc1)c1ccccc1 (centres undefined),Potency,[16],inactive
O=c1c(O)c(-c2ccc(O)c(O)c2)oc2cc(O)cc(O)c12,Potency,[17],14.9 µM (active)
same,"viability, percent of control",[7],56.5%
same,Potency,[10],15.4 µM (active)
CC(C)(C)CC(C)(C)c1ccc(O)cc1,activation,[2],1.12% (inactive)
same,Potency,[4],25.1 µM (active)
NC(=Nc1ccccc1)Nc1ccccc1,Potency,[12],19.3 µM (active) and 18.8 µM (active)
same,Potency,[15],11.2 µM (active)
CC(C)n1c(C=C[C@H](O)C[C@H](O)CC(=O)O)c(-c2ccc(F)cc2)c2ccccc21,"viability, percent of control",[7],74.8%
CC(COc1ccccc1)N(CCCl)Cc1ccccc1 (centres undefined),Potency,[12],48.6 µM (active) and 42.2 µM (active)
CNC(=O)c1ccc(N2C(=S)N(c3ccc(C#N)c(C(F)(F)F)c3)C(=O)C23CCC3)cc1F,Potency,[5],inactive
same,outcome,[6],inactive
same,Potency,[17],inactive
same,"viability, percent of control",[7],77.6%
same,Potency,[9],inactive
same,outcome,[11],inactive
OCCOc1ccccc1,Potency,[12],inactive
same,activation,[2],-4.8% (inactive) and -3.64% (inactive)
same,Potency,[13],inactive
same,Potency,[14],inactive
same,activation,[15],-1.68% (inactive) and 1.95% (inactive) and 8.55% (inactive)
same,max response,[4],-6.3% (inactive) and -2.04% (inactive) and 0.179% (inactive)
same,Potency,[18],inactive
COc1cc2c(c(OC)c1OC)-c1ccc(OC)c(=O)cc1[C@@H](NC(C)=O)CC2,Potency,[12],0.075 µM (active)
same,Potency,[1],53.1 nM (active) and 47.3 nM (active)
same,Potency,[18],335 nM (active) and 119 nM (active)
Cc1cc(SCc2sc(-c3ccc(C(F)(F)F)c(F)c3)nc2C)ccc1OCC(=O)O,outcome,[6],inactive
same,"viability, percent of control",[7],93.2%
same,Potency,[9],inactive
same,Potency,[12],68.6 µM (active)
same,activation,[3],-3.79% (inactive)
same,activation,[15],14.6% (inactive)
same,Potency,[4],2 µM (active)
same,Potency,[10],inactive
same,outcome,[11],inactive
C[C@]12CCC(=O)C(O)=C1CC[C@@H]1[C@@H]2CC[C@]2(C)C(=O)CC[C@@H]12,"viability, percent of control",[7],87.5%
same,Potency,[8],inactive
same,Potency,[9],inactive
same,Potency,[12],inactive
same,activation,[2],-6.6% (inactive)
same,activation,[3],2.01% (inactive)
same,activation,[15],0.0711% (inactive)
same,max response,[4],-1.14% (inactive)
same,Potency,[10],inactive
same,outcome,[11],inactive
same,Potency,[16],inactive
CCCCC/C=C\C/C=C\C/C=C\C/C=C\CCCC(=O)NC1CC1,Potency,[5],inactive
same,outcome,[6],inactive
same,"viability, percent of control",[7],109%
same,Potency,[8],inactive
same,Potency,[9],inactive
same,Potency,[10],inactive
same,outcome,[11],inactive
c1ccc2c(c1)Nc1ccccc1S2,Potency,[12],54.5 µM (active)
same,activation,[2],4.3% (inactive) and -2.32% (inactive)
same,Potency,[13],42.2 µM (active)
same,Potency,[14],66.8 µM (active)
same,max response,[4],-1.15% (inactive) and -1.18% (inactive)
same,Potency,[18],inactive
C[C@]12C/C(=C/O)C(=O)C[C@@H]1CC[C@@H]1[C@@H]2CC[C@@]2(C)[C@H]1CC[C@]2(C)O,Potency,[12],6.86 µM (active) and 7.5 µM (active)
same,activation,[2],23.1% (inactive)
same,Potency,[13],inactive
same,Potency,[14],inactive
same,Potency,[1],inactive
same,activation,[15],1.36% (inactive) and 0.159% (inactive)
same,max response,[4],-0.191% (inactive) and -0.334% (inactive)
CS(=O)c1ccc(-c2nc(-c3ccc(F)cc3)c(-c3ccncc3)[nH]2)cc1 (centres undefined),"viability, percent of control",[7],100%
